Sampled rows, rich in hits. Any-hit rate of the full collection: about 2.9%.
DRD3 antagonist = blocks the human D3 dopamine receptor; D3R cells, DiscoveRx beta-arrestin luminescence, antagonist mode; stronger effect = lower value; max response, negative = inhibition, %; 360,000 tested, 2.5% active; AID 652054; in the data active = max response below about -50%; inconclusive = no clear call, values can overlap the other calls; also: % is scaled to controls: 0 for no effect and ±100 for the full control effect
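Cells plated overnight at 1500 cells/well, then exposed to library compounds with dopamine controls for 90 minutes at 37 degrees C. DiscoveRx reagent added for 30–60 minutes at room temperature; luminescence read, quantitative HTS format.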
D3 ag = D3 dopamine receptor (human) agonism | D3R DiscoveRx beta-arrestin cells, luminescence, 90 min | P35462 | max activation, % | 410,000 tested, 0.58% active; in the data active = max activation above about 30%; also: 0% is about no effect
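Agonist mode: compounds and dopamine controls were applied to plated cells for 90 min at 37 degrees C after an overnight attachment at 1500 cells/well. Luminescent read-out followed 30 - 60 minutes at room temperature with DiscoveRx detection reagent.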
MmCpn inh = M. maripaludis TRiC chaperonin inhibition; Potency, µM (titrated, usually from 76.9 µM), for the others: at the top dose activity, negative = inhibition, usual class: inhibitors; purified Mm-Cpn ATPase, ADP Transcreener TR-FRET; 330,000 tested, 0.031% active; active = well fitted inhibition curve with a large enough effect; inconclusive = small, poorly fitted or top-dose-only effect; also: potency is read from the fitted curve at half-maximal effect; % is scaled to controls: 0 for no effect and ±100 for the full control effect; nearly all actives have a fitted effect of over 80% in size
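Eu-cryptate anti-ADP/ADP-d2 competition gives a ratio inversely related to ADP. Enzyme at 25 nM was pre-exposed to compound for 10 min, then given 10 uM ATP for 30 min, 37°C throughout.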
Rango release inh = inhibition of RanGTP-driven Rango-importin beta dissociation | Biochemical FRET Rango-importin beta, RanGTP-induced dissociation | O95149+P62826 | 340,000 tested, 0.071% active | Potency, µM (top dose mostly 46.1 µM), inactives show top-dose activity change, negative = inhibition; also: potency is read from the fitted curve at half-maximal effect; % of control where 0% means no effect; nearly all actives have a fitted effect of over 45% in size
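Rango/importin beta premix (0.1/0.25 uM final), PBS + 1 mM DTT + 0.02% Tween-20 + 0.1% BSA; cpd 5 min RT; FRET pre-read; + RanGTP-RCC1 (0.6 uM Ran, 2 mM GTP, 0.2 uM RCC1); 45 min RT; FRET post-read, ex 430, em 486/530 nm.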
PTAP TSG101 blk = blocks PTAP/TSG101 interaction to inhibit HIV-1 budding; Fluorescence polarization, FITC-PTAP peptide / Tsg101 binding; Potency, µM (highest dose often 115 µM), for inactives: at the top dose activity change, negative = inhibition, most hits filed as inhibitors; 340,000 tested, under 10 active; Q99816; AID 493005; active = well fitted inhibition curve with a large enough effect in the main read-out, with a control signal flat, not every such curve was filed as active; inconclusive = small, poorly fitted or top-dose-only effect, or effect the other way, or a change in a side signal; inactive = no such curve, though single readings can be large or run the other way; also: potency is read from the fitted curve at half-maximal effect; % of control where 0% means no effect
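FP read-out: FITC-PTAP peptide, 50 nM final, binding Tsg101 binding domain, 10 uM final; 20 min, r.t.; 10 mM HEPES pH 7.5, 0.15 M NaCl, 0.01% Tween 20, 3 mM EDTA, 0.1 mM TCEP.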
Rango-impB inh = prevents formation of the Rango-importin beta complex; Rango CFP/YFP FRET sensor + importin beta, 45 min; Potency, µM (doses to about 92.2 µM), inactives show at the top dose inhibition of complex formation; 340,000 tested, 0.031% active; AID 540263;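 also: potency is read from the fitted curve at half-maximal effect; 0% = DMSO wells and 100% = buffer wells lacking importin beta; nearly all actives have a fitted effect of over 15% in size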
Target sequence (Q14974 whole entry, looked up): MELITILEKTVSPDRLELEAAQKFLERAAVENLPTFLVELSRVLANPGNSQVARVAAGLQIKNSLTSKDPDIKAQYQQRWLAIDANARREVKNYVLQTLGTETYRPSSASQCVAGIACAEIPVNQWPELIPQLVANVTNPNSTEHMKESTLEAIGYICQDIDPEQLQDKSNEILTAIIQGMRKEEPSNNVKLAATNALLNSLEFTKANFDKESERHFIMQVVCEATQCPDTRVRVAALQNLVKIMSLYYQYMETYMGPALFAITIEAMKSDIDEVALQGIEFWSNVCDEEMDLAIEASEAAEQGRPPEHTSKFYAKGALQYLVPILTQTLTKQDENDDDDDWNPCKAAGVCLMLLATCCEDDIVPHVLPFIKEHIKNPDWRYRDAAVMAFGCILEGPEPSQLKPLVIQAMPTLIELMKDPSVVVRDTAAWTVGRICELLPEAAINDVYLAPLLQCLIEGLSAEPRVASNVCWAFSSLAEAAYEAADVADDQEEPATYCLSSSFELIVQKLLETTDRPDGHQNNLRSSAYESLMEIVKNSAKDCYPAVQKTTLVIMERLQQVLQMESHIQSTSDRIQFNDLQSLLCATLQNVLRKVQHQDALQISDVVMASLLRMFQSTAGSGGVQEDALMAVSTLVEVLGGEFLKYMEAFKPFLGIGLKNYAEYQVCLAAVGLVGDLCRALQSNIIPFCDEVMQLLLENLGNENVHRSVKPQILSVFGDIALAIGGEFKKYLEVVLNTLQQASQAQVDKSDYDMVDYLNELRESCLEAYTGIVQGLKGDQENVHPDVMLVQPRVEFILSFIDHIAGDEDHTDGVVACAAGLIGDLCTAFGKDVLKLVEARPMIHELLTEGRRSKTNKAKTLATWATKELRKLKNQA
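Inhibition scored from the CFP 486 nm/YFP 530 nm FRET ratio 45 min after adding 0.125 microM importin beta to 50 nM Rango biosensor preincubated 5 min with compound (room temperature, PBS with DTT, Tween-20, BSA). No-importin wells as positive control.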
The depositor's hits bear a star; ? = inconclusive; · = not tested or not shown; [ ] = dose if it differs, or a comment. Unless noted, calls follow the shape of the full dose curve.

SMILES	DRD3 antagonist	D3 ag	MmCpn inh	Rango release inh	PTAP TSG101 blk	Rango-impB inh
O=C(NCC(=O)N(c1cccnc1)C(C(=O)NC1CCCC1)c1ccccc1)c1ccco1 (stereo unspecified)	4	52*	1%	3%	2%	1%
Cc1ccc(C)c(CN2CCC(CNC(=O)Nc3ccc(F)c(Cl)c3)CC2)c1	-66*	-21	0%	-7%	-2%	3%
O=c1oc(-c2cccs2)nc2c1cnn2-c1ccccc1	-56*	0	0%	1%	-7%	2%
CCCCn1c(SCC(=O)c2ccccc2)nc2ccsc2c1=O	27	59*	-3%	12%	-3%	1%
Cc1ccc2cc3cc(C(=O)NCCCN4CCCC4)oc3nc2c1	-13	-17	-3%	9%	-4%	2%
Cc1ccc(S(=O)(=O)N2CCN(S(C)(=O)=O)C2)cc1	49	18	1%	-1%	-6%	0%
O=C(/C(=C/c1ccc(Cl)cc1)c1nc2ccccc2[nH]1)c1cccs1	-65*	-14	-6%	2%	0%	0%
CNc1sc(C(=O)c2ccc(F)cc2)c(N)c1-c1nc2ccccc2s1	-76*	-42	-1%	-1%	-8%	?
COc1ccc(OC)c(S(=O)(=O)NCC(c2ccc(N(C)C)cc2)N2CCOCC2)c1 (stereo unspecified)	·	-8	·	·	·	·
CCOC(=O)Cn1c(C)[n+](CC(=O)c2ccccc2)c2ccccc21	-9	-7	1%	24%	-5%	-1%
CCOC(=O)C1(CCOC)CCN(C/C=C/c2ccccc2OC)CC1	-71*	-15	·	9%	-2%	0%
Cc1ccccc1-c1nc(S(=O)(=O)c2ccccc2)c(N2CCCC2)o1	17	-3	-1%	3%	0%	5%
CCc1nc2ccc(C(=O)NC3CCN(C)CC3)cn2c1N(C)CCC(C)C	14	1	·	·	·	·
CCOc1cc(C(=O)Oc2cc(C)[nH]c(=O)c2[N+](=O)[O-])cc(OCC)c1OCC	6	3	1%	3%	3%	-2%
COC(=O)c1c(NC(=O)c2ccccc2)sc2c1CC(C)(C)NC2(C)C	-26	1	-13%	2%	-4%	3%
COc1nn(-c2ccccc2)c(=O)c(Cl)c1Cl	-64*	-7	-6%	1%	0%	8%
Cc1oc(-c2ccccc2F)nc1CS(=O)(=O)CC(=O)NCCN1CCCC1	4	-14	-1%	1%	-4%	-2%
C=CS(=O)(=O)c1ccc(Oc2ccc(S(=O)(=O)C=C)cc2)cc1	-91*	-32	-5%	-16%	4%	-6%
CC(=O)CC/C=C(\C)CC/C=C(\C)CC/C=C(\C)CCC=C(C)C	·	-5	·	·	·	·
Cc1ccccc1OCCNCC(C)O (stereo unspecified)	-57*	-12	0%	10%	0%	1%
CCCCCCc1cc2cc(S(=O)(=O)c3ccc(F)c(Cl)c3)c(=O)oc2cc1O	30	69*	-2%	?	0%	?
CCc1nc(SCC(=O)N2CCN(c3ccccc3)CC2)c2oc3ccccc3c2n1	13	48*	-3%	10%	-11%	4%
COc1cc2c(cc1Cl)/C(=C\CCN(C)C)c1ccccc1S2	-92*	-58	0%	6%	-1%	2%
COc1ccc(-c2cc(C(F)(F)F)n3nc(C(=O)Nc4cc(C(F)(F)F)ccc4Cl)cc3n2)cc1OC	·	6	·	·	·	·
CC(=O)Nc1cccc(NC(=O)c2ccccc2Cl)c1	-55*	-9	·	·	·	·
SMILES	DRD3 antagonist	D3 ag	MmCpn inh	Rango release inh	PTAP TSG101 blk	Rango-impB inh
CCOC(=O)c1ccc2cccc(C)n2c1=O	5	5	1%	12µM*[inhibitor]	-1%	?
CN(Cc1ccccc1)C(=O)c1nc(-c2ccc(Cl)cc2)n2c1CCCCC2	·	-2	·	·	·	·
COC(=O)c1[nH]c2cc(OC)ccc2c1NC(=O)CCN1CCN(c2ccccc2)CC1	-76*	-3	1%	-10%	-8%	2%
CCCN(CCC)CCCNC(=O)c1cc2c(=O)n(C)c3ccccc3c2s1	·	-25	·	·	·	·
Cc1ccccc1CNC(=O)CCCn1c(=O)c2cccn2c2cccnc21	·	-8	·	·	·	·
CC(C)NC(=O)C1CCCN(S(=O)(=O)c2cccc3nonc23)C1 (stereo unspecified)	9	0	1%	5%	-7%	0%
Cc1ccc(C)n1-c1ccc(C(=O)NC2CCN(Cc3ccccc3)CC2)cc1	-52*	-49	0%	6%	-1%	4%
COCCCNC(=O)c1c(NC(=O)c2cc(=O)c3ccccc3o2)sc2c1CCCC2	·	1	·	·	·	·
Cc1nc(C(=O)NCc2ccccc2)sc1C1(C)CC(c2ccccc2)=NO1 (stereo unspecified)	-50*	-18	-1%	11%	-6%	4%
Cc1ccc(C(O)c2ncc(-c3cccc(C(F)(F)F)c3)[nH]2)cc1 (stereo unspecified)	-17	-12	·	·	·	·
CCOc1nc(NCc2ccco2)nc(Nc2ccc(OC)cc2)n1	17	-1	1%	-3%	-20%	4%
CCC1=NN(C(=O)C(=O)Nc2ccc(OC)cc2)C(O)(C(F)(F)F)C1 (stereo unspecified)	-159*	-36	5%	7%	-5%	0%
CSCC[C@H](N)C(=O)N1CCC(C(=O)N[C@@H](C)C(=O)NCc2ccc(F)cc2)CC1	5	31*	-1%	3%	1%	-2%
CCOc1cc(C(=O)NCc2ccncc2)cc(OCC)c1OCC	-100*	-28	2%	-9%	·	0%
O=C(CC(c1ccccc1)c1ccccc1O)NCCN1CCOCC1 (stereo unspecified)	-55*	-4	-2%	-4%	-6%	-2%
CN(C)CCC(=O)N1c2ccccc2Sc2ccc(Cl)cc21	-10	-2	2%	-3%	-7%	2%
CN(CCCN1c2ccccc2CCc2ccccc21)CC(=O)c1ccc(Cl)cc1	·	-20	·	·	·	·
CCC(C)(C)n1nnnc1C(c1ccc(C)cc1)N1CCN(Cc2ccc3c(c2)OCO3)CC1 (stereo unspecified)	-70*	2	0%	1%	-3%	4%
COc1cc(OC)cc(C(=O)Nc2cccc3cccnc23)c1	18	10	-5%	6%	-2%	-3%
Cc1cc2c(n1-c1ccc(C(=O)NCC(C)c3ccccc3)cc1)CCCC2 (stereo unspecified)	·	3	·	·	·	·
Cc1cc(Cl)ccc1NC(=O)CN1C(=O)COc2ccc(S(=O)(=O)Nc3ccccc3)cc21	·	-14	·	·	·	·
CCc1oc2ccccc2c1C(=O)CCN1CCCCC1	-94*	-7	1%	26%	-4%	0%

Screens as filed in PubChem BioAssay.
